In PubChem BioAssay (NCATS):
Records with an inconclusive call do not appear. A call without a number means that no potency is given here. Activity calls are given as the source filed them. Unless noted, calls follow the shape of the dose curve; as a rule, active = well fitted curve in the direction sought with a large enough effect; inconclusive = small, poorly fitted or top-dose-only effect, or another doubt; inactive = no such curve, though single readings can be large; an effect the other way counts as inactive or inconclusive.

Key:
[1] = biological target: Thioredoxin reductase 1, cytoplasmic (Rattus norvegicus) (UniProt O89049); assay: qHTS Assay for Substrates of Mammalian Selenoprotein Thioredoxin Reductase 1 (TrxR1) (AID 488772);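 also: NADPH fluorescence in the first read after selenite addition and not the 8 min delta; series mostly up to about 57 µM; a drop in NADPH fluorescence below the no-compound background marks a TrxR1 substrate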
Method in brief: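 Quantitative HTS in Tris-HCl buffer at pH 7.5 with EDTA and Tween-20, using rat TrxR1, 400 uM NADPH and 400 uM selenite (final). A fall in initial NADPH fluorescence relative to background marked substrate behaviour.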

[2] = biological target: Thioredoxin reductase 1, cytoplasmic (Rattus norvegicus) (UniProt O89049); assay: qHTS Assay for Inhibitors of Mammalian Selenoprotein Thioredoxin Reductase 1 (TrxR1) (AID 488773); conditions: Potency: inhibition; also: nearly all actives have a fitted effect of over 40% in size; also: potency is read from the fitted curve at half-maximal effect
Method in brief: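 Steps: enzyme (90 nM) plus NADPH (400 uM final), 5 min at ~22 deg C; compound added, 15 min; selenite (400 uM final) added; fluorescence followed for 8 min. Concentration-response curves derived from the normalized delta values.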

[3] = biological target: Flap endonuclease 1 (Homo sapiens) (UniProt P39748); assay: qHTS Validation Assay for the Inhibitors of Human Flap endonuclease 1 (FEN1) (AID 488816); also: potency is read from the fitted curve at half-maximal effect
Chain of Flap endonuclease 1 (Homo sapiens) (P39748 whole entry, looked up): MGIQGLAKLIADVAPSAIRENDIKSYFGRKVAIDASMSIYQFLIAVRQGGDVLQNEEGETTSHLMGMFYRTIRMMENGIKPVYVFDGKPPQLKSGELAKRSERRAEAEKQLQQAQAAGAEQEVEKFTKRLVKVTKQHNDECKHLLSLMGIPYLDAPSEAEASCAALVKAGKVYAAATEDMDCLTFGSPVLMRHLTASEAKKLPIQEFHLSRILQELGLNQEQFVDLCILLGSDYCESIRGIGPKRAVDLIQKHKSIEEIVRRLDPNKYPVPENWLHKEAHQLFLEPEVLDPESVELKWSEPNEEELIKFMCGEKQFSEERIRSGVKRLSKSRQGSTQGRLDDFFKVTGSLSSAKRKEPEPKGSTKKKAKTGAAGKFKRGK
Method in brief: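 Readings taken at 0 and 15 min after starting the reaction with 50 nM (final) substrate supplied the signal. Compounds had first sat with 10 nM FEN1 reagent for 15 min at room temperature. Values come from Hill-equation concentration-response fits.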

[4] = biological target: M-phase phosphoprotein 8 (Homo sapiens) (UniProt Q99549); assay: qHTS Validation Assay for Inhibitors for MPP8 Chromodomain Interactions with Methylated Histone Tails (AID 488949);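 also: AlphaScreen signal from MPP8 chromodomain bound to biotinylated H3K9me3 peptide; top concentration of the series differs between compounds; nearly all actives have a fitted effect of over 55% in size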
Chain of M-phase phosphoprotein 8 (Homo sapiens) (Q99549 whole entry, looked up): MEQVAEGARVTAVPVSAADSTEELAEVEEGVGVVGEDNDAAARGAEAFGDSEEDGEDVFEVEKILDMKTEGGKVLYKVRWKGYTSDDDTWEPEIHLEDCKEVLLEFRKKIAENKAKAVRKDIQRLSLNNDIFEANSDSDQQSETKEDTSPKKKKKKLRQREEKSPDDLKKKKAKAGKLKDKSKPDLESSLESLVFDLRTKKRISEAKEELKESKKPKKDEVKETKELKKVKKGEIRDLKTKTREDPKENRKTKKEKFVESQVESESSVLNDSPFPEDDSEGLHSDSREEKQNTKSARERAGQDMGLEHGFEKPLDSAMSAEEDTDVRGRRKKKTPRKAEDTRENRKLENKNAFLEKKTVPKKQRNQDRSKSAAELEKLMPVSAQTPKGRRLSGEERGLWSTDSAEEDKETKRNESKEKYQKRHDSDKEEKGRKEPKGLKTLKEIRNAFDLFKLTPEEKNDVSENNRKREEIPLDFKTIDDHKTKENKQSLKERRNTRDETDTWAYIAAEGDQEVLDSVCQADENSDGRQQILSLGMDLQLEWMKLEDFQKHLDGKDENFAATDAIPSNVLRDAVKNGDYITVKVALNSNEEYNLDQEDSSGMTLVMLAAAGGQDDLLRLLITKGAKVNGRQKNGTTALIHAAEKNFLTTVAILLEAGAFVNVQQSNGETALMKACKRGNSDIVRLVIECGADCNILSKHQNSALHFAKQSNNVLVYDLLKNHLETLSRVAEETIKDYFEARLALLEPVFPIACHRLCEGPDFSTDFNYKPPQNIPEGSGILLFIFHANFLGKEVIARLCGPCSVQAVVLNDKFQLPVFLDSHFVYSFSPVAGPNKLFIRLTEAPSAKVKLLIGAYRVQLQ
Method in brief: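 AlphaScreen proximity signal from streptavidin donor and Ni-chelate acceptor beads (10 ug/mL each) reported binding of MPP8 to trimethyl-K9 H3(1-18) peptide, both at 50 nM. The complex formed 30 min before a 30 min compound exposure at room temperature, in PBS pH 7.4.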

[5] = biological target: Methanococcus maripaludis chaperonin (MmCpn) (UniProt Q6LX38); assay: High-Throughput Screening for Modulators of Cytosolic Chaperonin Activity: MmCpn Primary Screen (AID 488978);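 also: 50 nM MmCpn enzyme hydrolysing 30 µM ATP at 37 °C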
Chain of Methanococcus maripaludis chaperonin (MmCpn) (Q6LX38 1-543): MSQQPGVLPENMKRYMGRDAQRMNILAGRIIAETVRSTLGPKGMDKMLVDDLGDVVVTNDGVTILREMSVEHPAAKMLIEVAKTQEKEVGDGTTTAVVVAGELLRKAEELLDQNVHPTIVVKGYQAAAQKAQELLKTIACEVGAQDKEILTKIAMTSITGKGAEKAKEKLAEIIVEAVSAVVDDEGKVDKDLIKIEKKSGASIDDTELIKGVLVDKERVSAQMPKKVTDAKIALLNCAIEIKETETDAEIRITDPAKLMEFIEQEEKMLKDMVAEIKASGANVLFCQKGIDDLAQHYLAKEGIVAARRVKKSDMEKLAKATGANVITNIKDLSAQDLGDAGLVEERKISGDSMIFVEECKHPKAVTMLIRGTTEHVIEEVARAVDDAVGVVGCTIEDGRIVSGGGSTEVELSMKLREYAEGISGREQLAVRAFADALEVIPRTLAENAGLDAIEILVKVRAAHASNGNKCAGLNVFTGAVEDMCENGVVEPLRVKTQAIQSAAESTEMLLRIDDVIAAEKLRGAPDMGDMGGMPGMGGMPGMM
Method in brief: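 ATPase activity of 50 nM MmCpn was assayed with 30 uM ATP, 10 minutes at 37C, after a 5 min compound preincubation at room temperature. ADP production was read as HTRF emission at 590 and 665 nm.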

[6] = biological target: D(1A) dopamine receptor (Homo sapiens) (UniProt P21728); assay: HTS Assay for Allosteric Agonists of the Human D1 Dopamine Receptor: Primary Screen for Agonists (AID 488981)
Chain of D(1A) dopamine receptor (Homo sapiens) (P21728 whole entry, looked up): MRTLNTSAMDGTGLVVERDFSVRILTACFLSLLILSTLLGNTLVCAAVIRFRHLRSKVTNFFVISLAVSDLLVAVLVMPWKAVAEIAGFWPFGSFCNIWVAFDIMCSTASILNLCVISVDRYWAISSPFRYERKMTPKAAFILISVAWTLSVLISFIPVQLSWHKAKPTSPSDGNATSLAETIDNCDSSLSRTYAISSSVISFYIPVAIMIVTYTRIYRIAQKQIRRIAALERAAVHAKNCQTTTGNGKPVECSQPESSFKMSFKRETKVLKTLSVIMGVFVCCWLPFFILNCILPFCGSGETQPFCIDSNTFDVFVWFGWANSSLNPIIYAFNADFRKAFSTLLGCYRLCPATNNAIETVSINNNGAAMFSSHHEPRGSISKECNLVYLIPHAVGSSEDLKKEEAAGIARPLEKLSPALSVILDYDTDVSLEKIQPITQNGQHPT
Method in brief: (§1)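 Calcium flux in an inducible, force-coupled HEK293 Trex D1 line (overnight at 30 C): agonist mode is the 180 s kinetic read after compound; potentiator mode is the following 180 s read after dopamine at EC20.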

[7] = biological target: D(1A) dopamine receptor (Homo sapiens) (UniProt P21728); assay: HTS Assay for Allosteric Agonists of the Human D1 Dopamine Receptor: Primary Screen for Potentiators (AID 488982)
Method in brief: as §1

[8] = biological target: D(1A) dopamine receptor (Homo sapiens) (UniProt P21728); assay: HTS Assay for Allosteric Agonists of the Human D1 Dopamine Receptor: Primary Screen for Antagonists (AID 488983);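 also: calcium flux response to an EC80 dopamine challenge measured with no-wash dye; nearly all actives have a fitted effect of over 65% in size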; also: potency is read from the fitted curve at half-maximal effect
Method in brief: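 Tetracycline-induced HEK293 T-REx cells expressing force-coupled D1 were plated overnight at 30 C, dye-loaded for calcium, and read kinetically. Compounds were pinned in, then an EC80 dopamine challenge followed after 180 s to reveal antagonism.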

[9] = Validation screen for small molecules that induce genotoxicity in human embryonic kidney (HEK293T) cells expressing luciferase-tagged ELG1 (AID 493106)
Method in brief: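 HEK293T cells expressing luciferase-tagged ELG1 were exposed to compound or DMSO vehicle for 16 hr at 37 °C, 5% CO2. Genotoxic stress raises ELG1 levels, so increased luciferase signal after ONE-Glo addition and 30 min at room temperature marks hits.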

[10] = biological target: ATPase family AAA domain-containing protein 5 (Homo sapiens) (UniProt Q96QE3); assay: Validation screen for small molecules that inhibit ELG1-dependent DNA repair in human embryonic kidney (HEK293T) cells expressing luciferase-tagged ELG1 (AID 493107); also: nearly all actives have a fitted effect of over 70% in size; also: potency is read from the fitted curve at half-maximal effect
Chain of ATPase family AAA domain-containing protein 5 (Homo sapiens) (Q96QE3 whole entry, looked up, the tested form may be a part): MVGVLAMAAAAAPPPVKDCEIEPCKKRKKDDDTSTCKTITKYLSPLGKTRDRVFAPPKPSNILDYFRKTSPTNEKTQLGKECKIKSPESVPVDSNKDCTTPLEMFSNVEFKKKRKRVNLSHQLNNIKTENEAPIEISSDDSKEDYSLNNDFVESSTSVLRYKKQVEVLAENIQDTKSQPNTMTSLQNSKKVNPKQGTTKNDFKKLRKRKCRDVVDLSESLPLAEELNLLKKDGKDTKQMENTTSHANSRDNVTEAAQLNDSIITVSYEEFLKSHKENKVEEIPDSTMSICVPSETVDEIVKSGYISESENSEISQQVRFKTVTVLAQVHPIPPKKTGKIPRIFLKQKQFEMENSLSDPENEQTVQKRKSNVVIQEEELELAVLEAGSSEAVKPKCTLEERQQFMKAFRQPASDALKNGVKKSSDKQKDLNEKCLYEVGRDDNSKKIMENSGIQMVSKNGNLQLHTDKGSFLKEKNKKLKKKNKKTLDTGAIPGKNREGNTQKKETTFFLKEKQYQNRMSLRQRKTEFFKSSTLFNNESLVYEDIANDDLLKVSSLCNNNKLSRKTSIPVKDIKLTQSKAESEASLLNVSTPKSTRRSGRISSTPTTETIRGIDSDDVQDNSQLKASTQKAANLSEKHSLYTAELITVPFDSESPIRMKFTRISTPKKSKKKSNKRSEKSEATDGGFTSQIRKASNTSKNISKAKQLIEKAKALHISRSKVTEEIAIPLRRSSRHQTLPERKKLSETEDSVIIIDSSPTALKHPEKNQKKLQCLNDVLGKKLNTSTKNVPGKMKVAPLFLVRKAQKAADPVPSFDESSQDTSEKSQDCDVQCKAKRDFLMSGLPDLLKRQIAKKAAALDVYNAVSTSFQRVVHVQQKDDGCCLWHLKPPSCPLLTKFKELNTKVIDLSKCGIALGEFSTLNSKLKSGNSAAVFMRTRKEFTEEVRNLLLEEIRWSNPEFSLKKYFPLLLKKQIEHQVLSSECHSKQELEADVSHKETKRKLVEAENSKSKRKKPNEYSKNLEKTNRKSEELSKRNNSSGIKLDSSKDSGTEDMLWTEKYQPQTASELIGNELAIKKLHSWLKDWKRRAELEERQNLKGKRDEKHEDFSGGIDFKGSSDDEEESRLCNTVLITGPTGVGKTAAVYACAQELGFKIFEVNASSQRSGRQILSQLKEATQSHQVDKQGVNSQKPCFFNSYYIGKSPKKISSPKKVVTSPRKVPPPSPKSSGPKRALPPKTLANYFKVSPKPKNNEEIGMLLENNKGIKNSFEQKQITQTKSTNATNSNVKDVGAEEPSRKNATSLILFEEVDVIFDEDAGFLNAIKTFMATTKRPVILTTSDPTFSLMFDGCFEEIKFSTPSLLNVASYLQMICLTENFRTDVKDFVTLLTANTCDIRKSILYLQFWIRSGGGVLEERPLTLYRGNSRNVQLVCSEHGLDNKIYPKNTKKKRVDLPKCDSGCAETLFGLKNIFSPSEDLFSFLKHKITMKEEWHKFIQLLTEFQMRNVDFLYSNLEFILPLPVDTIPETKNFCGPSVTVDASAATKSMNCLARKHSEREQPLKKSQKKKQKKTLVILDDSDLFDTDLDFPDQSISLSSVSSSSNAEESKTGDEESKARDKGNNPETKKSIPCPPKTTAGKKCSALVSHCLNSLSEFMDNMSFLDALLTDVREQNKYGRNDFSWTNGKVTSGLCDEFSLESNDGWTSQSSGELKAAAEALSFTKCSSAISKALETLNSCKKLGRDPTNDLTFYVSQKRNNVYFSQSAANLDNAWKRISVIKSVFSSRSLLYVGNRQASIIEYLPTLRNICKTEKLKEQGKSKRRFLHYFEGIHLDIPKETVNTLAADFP
Method in brief: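 HEK293T cells expressing luciferase-tagged ELG1 were co-treated with 5-fluorouridine and compound or DMSO for 16 hr at 37 °C, 5% CO2. Luciferase activity was then read with ONE-Glo after 30 min at room temperature; suppressed signal indicates blocked ELG1 function.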

[11] = Nrf2 qHTS screen for inhibitors: Validation (AID 493153; active = well fitted inhibition curve with a large enough effect in the main read-out, with a control signal flat, not every such curve was filed as active); conditions: Potency: luciferase luminescence; viability change: measured here: cytotoxicity max response
Method in brief: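 A549 cells carrying an ARE-driven firefly luciferase reporter, in 5% FBS OPTI-MEM, were treated with compounds in concentration-response for 18-24 h at 37°C. Viability was read by CellTiter-Fluor fluorescence, then Nrf2 activity by luciferase luminescence.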

[12] = qHTS for Inhibitors of Cell Surface uPA Generation: Validation Assay (AID 493164);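 also: RAW 264.7 macrophage cells exposed to compound for 18 h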
Method in brief: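 RAW 264.7, 4000 cells/well, o/n plating; cpd 7-pt 1:5 dilution 2.45 nM–38.3 uM final; 18 h, 37 C/5% CO2; ATP-Lite, 5 s luminescence exposure.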

[13] = biological target: ATP-dependent 6-phosphofructokinase (Trypanosoma brucei brucei) (UniProt O15648); assay: qHTS Assay to Find Inhibitors of T. brucei phosphofructokinase: hit validation (AID 492961); also: potency is read from the fitted curve at half-maximal effect
Chain of ATP-dependent 6-phosphofructokinase (Trypanosoma brucei brucei) (O15648 whole entry, looked up): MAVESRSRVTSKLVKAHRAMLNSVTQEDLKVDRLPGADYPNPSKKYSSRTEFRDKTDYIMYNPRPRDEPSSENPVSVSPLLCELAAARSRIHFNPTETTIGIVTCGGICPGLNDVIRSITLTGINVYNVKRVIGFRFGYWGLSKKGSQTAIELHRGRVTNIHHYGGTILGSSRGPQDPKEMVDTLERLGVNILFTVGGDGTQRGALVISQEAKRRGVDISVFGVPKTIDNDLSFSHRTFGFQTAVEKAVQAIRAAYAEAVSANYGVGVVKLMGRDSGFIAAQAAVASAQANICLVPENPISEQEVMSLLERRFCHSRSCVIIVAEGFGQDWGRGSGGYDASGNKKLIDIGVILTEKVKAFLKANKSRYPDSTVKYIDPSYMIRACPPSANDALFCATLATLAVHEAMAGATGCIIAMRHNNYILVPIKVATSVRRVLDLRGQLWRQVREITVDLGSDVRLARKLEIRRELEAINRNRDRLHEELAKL
Method in brief: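 Measures ADP output of PFK (1.25 nM) at 0.1 mM ATP, 0.5 mM F6P, pH 8.0 TEA buffer with 5 mM MgCl2. No-enzyme wells define full inhibition; uninhibited enzyme wells define zero.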

[14] = biological target: Chromobox protein homolog 1 (Homo sapiens) (UniProt P83916); assay: qHTS Validation Assay for Inhibitors of HP1-beta Chromodomain Interactions with Methylated Histone Tails (AID 488953); also: nearly all actives have a fitted effect of over 50% in size; also: potency is read from the fitted curve at half-maximal effect
Chain of Chromobox protein homolog 1 (Homo sapiens) (P83916 whole entry, looked up): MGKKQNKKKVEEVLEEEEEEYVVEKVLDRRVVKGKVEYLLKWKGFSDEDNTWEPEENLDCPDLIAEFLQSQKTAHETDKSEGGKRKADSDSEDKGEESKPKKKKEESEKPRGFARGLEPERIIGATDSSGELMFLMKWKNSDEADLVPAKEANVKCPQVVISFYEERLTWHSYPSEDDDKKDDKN
Method in brief: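 HP1-beta (50 nM) was preincubated 30 min at room temperature with biotinylated H3(1-18)K9me3 peptide (50 nM) in PBS pH 7.4, 0.01% Tween-20, then with compounds 30 min. AlphaScreen signal was read after streptavidin donor/nickel chelate acceptor beads (10 ug/mL final).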

[15] = biological target: Transient receptor potential cation channel subfamily V member 1 (Homo sapiens) (UniProt Q8NER1); assay: HTS Assay for Compounds that Act as Enhancers of the Vanilloid Receptor 1 (AID 488979)
Method in brief: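 Calcium influx kinetics via Fluo-8 (480/520 nm) in TRPV1-expressing cells, 2000/well cultured overnight at 35.5C. Compound-alone read 3 min (agonist phase), followed by EC20 capsaicin challenge for 2 min (enhancer phase).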

[16] = biological target: Thyrotropin receptor (Homo sapiens) (UniProt P16473); assay: qHTS Assay for Antagonists of the Thyroid Stimulating Hormone Receptor (AID 488980); also: series mostly up to about 58 µM
Method in brief: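 Inhibition of cAMP raised by EC80 TSH (4 nM final) was read by HTRF, with lysate cAMP competing against cAMP-d2 for cryptate antibody after 30 min at room temperature. The cells were transfected HEK293 held in phosphodiesterase inhibitor RO 20-1724 at 70 uM.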

[17] = biological target: Thyrotropin-releasing hormone receptor (Homo sapiens) (UniProt P34981); assay: qHTS for Small Molecule Agonists and Allosteric Enhancers of Human TRH Receptor: Validation Screen for Agonists (AID 493127;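 active = calcium activation more than 3 SD above the typical response in the agonist read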;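 also: intracellular calcium rise by fluo-8 fluorescence before TRH EC20 addition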); conditions: TRH receptor agonist cell assay; at 2 µM; stronger effect = higher value
Method in brief: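 TRHR-expressing cells were plated overnight in serum-containing medium, then loaded with fluo-8 calcium dye at room temperature for 30 min–1.5 h. After a 10 s baseline, compound was pin-transferred and calcium fluorescence (ex 480/em 530) read kinetically for agonist response.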

With CC(C)(O)[C@@H]1C2OC(=O)[C@@H]1[C@]1(O)C[C@H]3O[C@]34C(=O)O[C@H]2[C@]14C (tested in a mixture with another compound) the outcome [1] was “inactive”, the Potency [2] was “inactive” and the Potency [3] was “inactive”. For the same compound, the Potency [4] was “inactive”, the outcome [5] was “inactive” and the Potency [6] was “inactive”. For the same compound, the Potency [7] was “inactive”, the Potency [8] was “inactive” and the Potency [9] was “inactive”. The Potency [10] was “inactive”, the Potency [11] was “inactive” and the viability change [11] was -3%. For the same compound, the outcome [12] was “inactive”.

In the case of CCOP(=O)(OCC)O/C(=C/Cl)c1ccc(Cl)cc1Cl, the Potency [13] is reported as “inactive”.

With C[C@@H]1O[C@@H](O[C@H]2C[C@@H](O)[C@]3(CO)[C@@H]4C(CC[C@]3(O)C2)[C@@]2(O)CC[C@H]([C@@H]3COC(=O)C3)[C@@]2(C)C[C@H]4O)[C@H](O)[C@H](O)[C@H]1O (stereo partly specified) the outcome [1] was “inactive”, the Potency [2] was “inactive” and the Potency [3] was “inactive”. For the same compound, the Potency [4] was “inactive”, the Potency [14] was “inactive” and the outcome [5] was “inactive”. The Potency [6] was “inactive”, the Potency [7] was “inactive” and the Potency [8] was “inactive”. For the same compound, the Potency [9] was “inactive”, the Potency [10] was 2.06 µM (active) and the outcome [12] was “inactive”.

For CN1CC[C@@]2(C)c3cc(OC(=O)Nc4ccccc4)ccc3N(C)[C@@H]12, the outcome [1] was “inactive”, the Potency [2] was “inactive” and the Potency [3] was “inactive”. The Potency [4] was “inactive”, the outcome [5] was “inactive” and the Potency [6] was “inactive”. The Potency [7] was “inactive”, the Potency [8] was “inactive” and the Potency [9] was “inactive”. For the same compound, the Potency [10] was “inactive”, the Potency [11] was “inactive” and the viability change [11] was -13.9%. The outcome [12] was “inactive”.

With C[C@@H](Cc1ccccc1)NCCC(c1ccccc1)c1ccccc1 the Potency [13] was “inactive”.

With N[C@@H](Cn1ccc(=O)[nH]c1=O)C(=O)O the outcome [1] was “inactive”, the Potency [2] was “inactive” and the Potency [3] was “inactive”. For the same compound, the Potency [4] was “inactive”, the Potency [14] was “inactive” and the outcome [5] was “inactive”. For the same compound, the Potency [6] was “inactive”, the Potency [7] was “inactive” and the Potency [8] was “inactive”. The Potency [9] was “inactive”, the Potency [10] was “inactive” and the Potency [11] was “inactive”. The viability change [11] was 2.76% and the outcome [12] was “inactive”.

With CN1CCc2cc(O)cc3c2[C@H]1Cc1ccc(O)c(O)c1-3 the outcome [1] was “inactive”, the Potency [2] was 13.4 µM (active) and the Potency [3] was 3.77 µM (active). For the same compound, the Potency [14] was 1.34 µM (active), the outcome [5] was “inactive” and the Potency [6] was “inactive”. The Potency [7] was “inactive”, the Potency [8] was 3.16 µM (active) and the Potency [9] was “inactive”. The Potency [10] was 20.6 µM (active), the Potency [11] was “inactive” and the viability change [11] was -1.2%.

In the case of [Cl-].[Cl-].[Hg+2], the Potency [13] is reported as 8.91 µM (active).

For CCOC(=O)c1ccccc1C(=O)OCC, the Potency [13] was “inactive”.

For CCS(=O)(=O)Nc1cccc(C(=C2CCCCC2)c2cnc[nH]2)c1, the outcome [1] was “inactive”, the Potency [2] was “inactive” and the Potency [3] was “inactive”. For the same compound, the Potency [4] was “inactive”, the outcome [5] was “inactive” and the outcome [15] was “inactive”. For the same compound, the outcome [16] was “inactive”, the Potency [6] was “inactive” and the Potency [7] was “inactive”. The Potency [8] was “inactive”, the Potency [9] was “inactive” and the Potency [10] was “inactive”. The activation [17] was -5.69% (inactive), the Potency [11] was “inactive” and the viability change [11] was 1.78%. For the same compound, the outcome [12] was “inactive”.

With CCCN1CCc2cccc3c2[C@H]1Cc1ccc(O)c(O)c1-3 the outcome [1] was “inactive”, the Potency [2] was 23.8 µM (active) and the Potency [14] was 70.8 µM (active). For the same compound, the outcome [5] was “inactive”, the Potency [7] was “inactive” and the Potency [9] was “inactive”. For the same compound, the Potency [10] was “inactive”, the Potency [11] was “inactive” and the viability change [11] was 0.172%. The outcome [12] was “inactive”.

For C=CCN=C=S, the Potency [13] was “inactive”.

In the case of CCNC(=O)[C@H]1O[C@@H](n2cnc3c(N)ncnc32)[C@H](O)[C@@H]1O, the outcome [1] is reported as “inactive”, the Potency [2] is reported as “inactive” and the Potency [3] is reported as “inactive”. The Potency [4] was “inactive”, the outcome [5] was “inactive” and the Potency [6] was “inactive”. For the same compound, the Potency [7] was “inactive”, the Potency [8] was “inactive” and the Potency [10] was “inactive”. For the same compound, the outcome [12] was “inactive”.

With COc1ccc2c(c1)c(CCN1CCOCC1)c(C)n2C(=O)c1cccc(Cl)c1Cl the outcome [1] was “inactive”, the Potency [2] was “inactive” and the Potency [3] was “inactive”. The Potency [14] was 44.7 µM (active), the outcome [5] was “inactive” and the Potency [6] was “inactive”. For the same compound, the Potency [7] was “inactive”, the Potency [8] was “inactive” and the Potency [9] was “inactive”. The Potency [10] was 8.2 µM (active) and the outcome [12] was “inactive”.
